From PubChem BioAssay AID602261 (Sanford-Burnham Center for Chemical Genomics, 2012)
Among all 360,000 compounds or so, about 2,400 (0.67%) were called active. For the sample, actives were picked, then their nearest neighbours and some compounds at random. A number with no mark means an inactive call.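 The calls were made as follows: active = compounds whose normalised, plate-corrected inhibition of enzyme fluorescence in the single-dose primary screen is 50% or more; inactive = the rest.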

Each compound was assayed against Fatty acid synthase (Homo sapiens) (UniProt P49327) (assay: inhibition of human FAS-TE enzyme activity – biochemical, fluorescence intensity, uHTS, primary screen (AID 602261;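 also: 0% = DMSO with enzyme and 100% = substrate without enzyme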)). Conditions: recombinant FAS-TE, OMFH fluorogenic substrate, fluorescence endpoint; at 15 µM; hits give high values.
Fatty acid synthase (Homo sapiens), sequence (P49327 whole entry, looked up): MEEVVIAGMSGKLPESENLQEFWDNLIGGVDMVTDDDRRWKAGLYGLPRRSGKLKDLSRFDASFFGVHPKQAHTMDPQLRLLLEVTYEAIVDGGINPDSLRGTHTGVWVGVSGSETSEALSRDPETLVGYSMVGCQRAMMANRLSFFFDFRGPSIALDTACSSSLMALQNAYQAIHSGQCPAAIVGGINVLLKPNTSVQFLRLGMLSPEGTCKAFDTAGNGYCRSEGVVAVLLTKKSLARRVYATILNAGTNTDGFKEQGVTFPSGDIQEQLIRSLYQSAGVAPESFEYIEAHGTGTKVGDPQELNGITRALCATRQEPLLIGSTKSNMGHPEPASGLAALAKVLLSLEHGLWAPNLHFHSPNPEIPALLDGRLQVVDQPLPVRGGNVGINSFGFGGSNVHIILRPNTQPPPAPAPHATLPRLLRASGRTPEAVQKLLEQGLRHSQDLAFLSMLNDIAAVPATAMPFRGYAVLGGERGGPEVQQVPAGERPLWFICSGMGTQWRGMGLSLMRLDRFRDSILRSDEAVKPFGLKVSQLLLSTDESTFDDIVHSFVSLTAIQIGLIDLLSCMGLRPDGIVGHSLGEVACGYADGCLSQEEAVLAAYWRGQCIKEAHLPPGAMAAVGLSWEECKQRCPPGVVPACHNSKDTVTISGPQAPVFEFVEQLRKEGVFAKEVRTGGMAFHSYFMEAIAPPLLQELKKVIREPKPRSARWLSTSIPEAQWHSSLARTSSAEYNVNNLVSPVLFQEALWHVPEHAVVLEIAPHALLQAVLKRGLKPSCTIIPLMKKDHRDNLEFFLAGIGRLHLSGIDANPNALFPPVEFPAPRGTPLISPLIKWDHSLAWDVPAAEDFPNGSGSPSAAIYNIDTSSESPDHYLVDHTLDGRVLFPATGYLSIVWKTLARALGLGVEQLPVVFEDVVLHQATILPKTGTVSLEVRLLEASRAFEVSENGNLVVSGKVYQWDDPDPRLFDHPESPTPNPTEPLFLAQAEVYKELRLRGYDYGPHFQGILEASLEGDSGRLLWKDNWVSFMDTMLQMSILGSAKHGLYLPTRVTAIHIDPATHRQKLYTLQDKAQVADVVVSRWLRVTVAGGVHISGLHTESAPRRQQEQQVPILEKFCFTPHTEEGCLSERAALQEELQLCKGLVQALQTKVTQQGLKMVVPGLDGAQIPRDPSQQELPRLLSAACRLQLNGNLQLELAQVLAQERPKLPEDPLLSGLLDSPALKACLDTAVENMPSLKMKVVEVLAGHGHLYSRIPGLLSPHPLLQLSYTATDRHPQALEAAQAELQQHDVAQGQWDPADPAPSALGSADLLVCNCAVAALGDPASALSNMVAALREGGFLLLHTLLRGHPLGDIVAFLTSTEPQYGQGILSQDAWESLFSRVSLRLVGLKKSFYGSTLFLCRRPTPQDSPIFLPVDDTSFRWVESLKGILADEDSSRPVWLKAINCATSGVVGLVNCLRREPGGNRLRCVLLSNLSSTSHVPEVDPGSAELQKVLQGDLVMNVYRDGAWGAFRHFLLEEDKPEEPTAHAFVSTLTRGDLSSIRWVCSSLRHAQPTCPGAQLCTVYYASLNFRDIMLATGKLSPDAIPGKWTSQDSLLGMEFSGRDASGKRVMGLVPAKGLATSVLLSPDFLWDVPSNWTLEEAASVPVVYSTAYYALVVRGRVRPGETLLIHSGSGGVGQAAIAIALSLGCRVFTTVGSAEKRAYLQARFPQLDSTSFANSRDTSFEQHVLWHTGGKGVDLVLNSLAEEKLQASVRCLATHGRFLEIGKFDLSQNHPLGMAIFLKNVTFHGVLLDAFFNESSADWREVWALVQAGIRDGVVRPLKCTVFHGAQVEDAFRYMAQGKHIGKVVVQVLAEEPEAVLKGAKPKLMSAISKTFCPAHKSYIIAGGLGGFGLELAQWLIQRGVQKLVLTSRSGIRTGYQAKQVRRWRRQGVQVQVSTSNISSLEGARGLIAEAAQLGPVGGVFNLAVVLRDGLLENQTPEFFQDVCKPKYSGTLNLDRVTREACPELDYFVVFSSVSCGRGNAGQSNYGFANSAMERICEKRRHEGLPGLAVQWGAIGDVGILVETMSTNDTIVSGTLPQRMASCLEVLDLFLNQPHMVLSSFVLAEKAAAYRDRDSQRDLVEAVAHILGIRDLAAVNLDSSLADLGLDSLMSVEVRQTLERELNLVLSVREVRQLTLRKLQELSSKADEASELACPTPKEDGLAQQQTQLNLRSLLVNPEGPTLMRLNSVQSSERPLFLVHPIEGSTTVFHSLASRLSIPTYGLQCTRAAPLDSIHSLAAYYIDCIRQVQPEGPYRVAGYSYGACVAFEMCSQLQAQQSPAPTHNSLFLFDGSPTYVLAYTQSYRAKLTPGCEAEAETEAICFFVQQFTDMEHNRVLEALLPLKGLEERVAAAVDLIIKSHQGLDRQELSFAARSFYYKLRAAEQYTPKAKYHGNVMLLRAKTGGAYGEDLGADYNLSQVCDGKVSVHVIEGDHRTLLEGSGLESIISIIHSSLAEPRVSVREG
`COc1c(C)cc(C(O)c2ncc(-c3cccc(C(F)(F)F)c3)[nH]2)cc1C` (stereo not drawn) gave an inhibition of 7.9%.
`CCCn1cc(S(=O)(=O)c2ccc(C)cc2)c(=O)c2cc(OCC)ccc21` showed an inhibition of 9.4%.
With `CCOc1ccc(C(=O)NC2CCN(CC(=O)NCc3cccs3)CC2)cc1` the inhibition was -3.1%.
Work on `COc1cccc(N2C(=O)CN(Cc3ccccc3)C2=S)c1` yielded an inhibition of -0.9%.
Work on `Cc1ccc(NC2(C#N)C(=O)Nc3ccccc32)cc1` (stereo not drawn) yielded an inhibition of -3.6%.
Compound `O=S(=O)(Cc1noc(-c2ccc(OC(F)(F)F)cc2)n1)c1ccc(F)cc1` has an inhibition of 15.8%.
Compound `Cc1csc(SCC(=O)N(c2ccccc2)C(C)C)n1` has an inhibition of -7.2%.
Work on `COc1cccc(-c2sc3ccc(OC)cc3c2-c2ccc(OCCN3CCCCC3)cc2)c1` yielded an inhibition of 15.5%.
With `O=C(COC(=O)c1cc([N+](=O)[O-])ccc1NCc1ccccc1)NC1CCCCC1` the inhibition was 60.7% (active).
`COc1ccccc1CNS(=O)(=O)CC12CCC(CC1=O)C2(C)C` (stereo not drawn) showed an inhibition of 2.9%.
`COc1ccc(S(=O)(=O)N2CCOCC2)cc1NC(=O)COc1ccccc1` showed an inhibition of 2.1%.
For `COc1ccc(C2Nc3ccccc3C(=O)N2c2ccc(Cl)cc2)cc1Cn1cc([N+](=O)[O-])cn1` (stereo not drawn), the inhibition was 69.9% (active).
`O=C(Nc1ccc2ccccc2c1)/C(=C/c1cccc(Br)c1)NC(=O)c1ccco1` was tested, and the inhibition was 52.3% (active).
`O=C(Nc1ccc(C2CC2(Cl)Cl)cc1)c1cccc([N+](=O)[O-])c1` (stereo not drawn) was tested, and the inhibition was 90.9% (active).
Compound `COCCNc1nc2nonc2nc1N1CCCC1c1nccs1` (stereo not drawn) has an inhibition of -8.3%.
`COc1ccc(/C=C/C(=O)c2cc(Br)ccc(=O)c2O)cc1` gave an inhibition of 6.9%.
With `CC1CCCCN1C(=O)CCS(=O)(=O)Cc1ccccc1` (stereo not drawn) the inhibition was -4.6%.
With `O=C(NCC1CCCCC1)c1cc(S(=O)(=O)N2CCCCC2)ccc1N1CCOCC1` the inhibition was 3.8%.
With `CCOC(=O)C(C)n1cnc2c(nnn2-c2ccc(F)cc2)c1=O` (stereo not drawn) the inhibition was -7.4%.
In the case of `CC(C)[C@H](NC(=O)N1c2ccccc2NC(=O)[C@@H]1C(C)C)C(=O)N[C@H](C(=O)O)c1ccccc1`, the inhibition is reported as -2.6%.
`COc1ccc(Br)c(Cn2c(C)c(C(=O)NCc3cccs3)sc2=O)c1` was tested, and the inhibition was 19.7%.
Compound `O=C(NC1CCCC1)C1c2ccccc2OCC(=O)N1Cc1ccccc1` (stereo not drawn) has an inhibition of -7.8%.
`COCCCNC(=O)CNC(=O)c1nn(-c2ccc(OC)cc2)c(=O)c2ccccc12` gave an inhibition of -6.6%.
For `COc1cc(C(O)c2nc(-c3cnn(C)c3)cs2)ccc1F` (stereo not drawn), the inhibition was -5.1%.
For `COc1ccc2nc(Nc3nc4cc5c(cc4s3)OCCO5)sc2c1`, the inhibition was 66.6% (active).
`Fc1ccc(-c2csc(-c3ccc(C4SCCS4)cc3)n2)cc1F` gave an inhibition of 33%.
`O=C(NCc1ccco1)/C(=C/c1ccco1)NC(=O)c1ccccc1` showed an inhibition of -4.1%.
`Cc1ccc(-c2noc(CSc3nnc(-c4cccs4)n3C)n2)cc1` was tested, and the inhibition was -14.2%.
In the case of `COc1cc(OC)cc(-c2cc3nc(C4CCN(C(=O)OC(C)(C)C)CC4)cc(=O)n3[nH]2)c1`, the inhibition is reported as -5.7%.
`Cc1ccc(NC(=O)/C(=C\c2ccccc2)NC(=O)c2ccco2)cc1` showed an inhibition of 0%.
`O=C(Oc1cccc(N2C(=O)C3C4c5ccccc5C(c5ccccc54)C3C2=O)c1)c1ccco1` (stereo not drawn) was tested, and the inhibition was 64.1% (active).
For `O=C(NCc1ccco1)/C(=C/c1cccc([N+](=O)[O-])c1)NC(=O)c1ccco1`, the inhibition was 38.7%.
Work on `Cc1ccc(NC(=O)N2CCC(O)(c3cccnc3)CC2)cc1` yielded an inhibition of -3.3%.
In the case of `O=C(NCc1ccco1)/C(=C\c1cccc([N+](=O)[O-])c1)NC(=O)c1ccco1`, the inhibition is reported as 51.4% (active).
Compound `CCC(C)NC(=O)C1CCCN(C(=O)NC2CCCCC2)C1` (stereo not drawn) has an inhibition of -6.1%.
For `COc1ccc(SCc2noc(C(=O)NCC3CCCO3)c2C(=O)O)cc1` (stereo not drawn), the inhibition was -6.7%.
`CCN1CCN(C(=O)/C=C\C(=O)O)CC1` showed an inhibition of -3%.
Compound `COCc1c(N)c(C)nc(Cl)c1C#N` has an inhibition of -5.4%.
`O=C(/C=C/c1cccc([N+](=O)[O-])c1)N1CCN(Cc2ccccc2)CC1` was tested, and the inhibition was 69.8% (active).
`Cc1ccc2cc3cc(C(=O)N4CCCCCC4)oc3nc2c1` was tested, and the inhibition was 77.7% (active).
`O=C(COC(=O)Cc1ccc(Cl)cc1Cl)NCc1ccco1` showed an inhibition of -8.2%.
In the case of `CSc1ccccc1NC(=O)c1cnc2sc(C)cn2c1=O`, the inhibition is reported as 4.9%.
`COc1ccc(-c2nnc(SC(C)C(=O)NC3CC3)o2)cc1` (stereo not drawn) was tested, and the inhibition was -5.6%.
